Compound activity (PubChem)
Compounds with a hit are over-represented: about 0.76% of the library has one in this group of screens.
MRP-1 activ = activators of MRP-1; H69AR cells + doxorubicin, viability rescue, CellTiter-Glo; viability increase, % at 10 µM; 0.61% of 140,000 active; AID 799;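 active = viability gain under doxorubicin at or above a set limit, the compound median plus 3 SD, cut at about 4.7% in these data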;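 also: MRP-1 overexpressing cells given doxorubicin 25 µM after compound pretreatment; 18-22 h compound pretreatment then 72 h with doxorubicin before readout; 0% = doxorubicin-only wells and 100% = vehicle-treated cells without doxorubicin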
sEH inhibitor = blocks human soluble epoxide hydrolase activity; AID 707; P34913; recombinant human sEH enzymatic activity assay; 0.34% of 91,000 active; inhibition, % at 2 µM; in the data active = inhibition above about 80%
Target sequence (P34913 whole entry, looked up): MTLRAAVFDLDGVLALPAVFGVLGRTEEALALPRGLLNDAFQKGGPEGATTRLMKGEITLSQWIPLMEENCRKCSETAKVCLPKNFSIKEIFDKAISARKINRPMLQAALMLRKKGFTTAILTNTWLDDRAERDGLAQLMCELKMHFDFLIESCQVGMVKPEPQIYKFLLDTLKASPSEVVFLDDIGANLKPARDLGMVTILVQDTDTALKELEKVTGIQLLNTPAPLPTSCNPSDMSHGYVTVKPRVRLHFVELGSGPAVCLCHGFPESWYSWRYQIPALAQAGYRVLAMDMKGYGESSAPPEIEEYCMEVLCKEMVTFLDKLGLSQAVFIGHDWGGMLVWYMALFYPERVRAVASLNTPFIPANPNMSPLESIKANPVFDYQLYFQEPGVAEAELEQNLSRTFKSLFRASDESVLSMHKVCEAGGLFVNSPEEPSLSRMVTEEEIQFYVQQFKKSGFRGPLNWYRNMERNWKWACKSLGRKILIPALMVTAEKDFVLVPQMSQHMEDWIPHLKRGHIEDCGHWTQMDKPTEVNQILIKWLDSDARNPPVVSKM
MRP reversal = compounds reversing MRP-mediated drug resistance; AID 602; 0.04% of 85,000 active; H69AR cells + 2 uM doxorubicin, CellTiter-Glo, 72 h; differential viability (reversal), % at 10 µM;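 active = viability drop by adding the cancer drug above about 55%, with treated viability meeting a 40% cutoff, limit read from the data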;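 also: viability without doxorubicin minus viability with 2 µM doxorubicin for each compound; larger differential means the compound sensitizes cells more to doxorubicin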
sEH act = soluble epoxide hydrolase (human) activation; P34913; purified human sEH enzymatic activity, activator screen; activation, % at 2 µM; 0.04% of 91,000 active; in the data active = activation above about 37%
* marks the source's active call; other numbers are inactive results; x = no result given.

SMILES	MRP-1 activ	sEH inhibitor	MRP reversal	sEH act
COc1cc(OC)cc(-c2nnc(SCC(=O)Nc3cc(C)on3)o2)c1	x	1	64*	-2
O=C1/C(=C\c2ccco2)SC(=S)N1c1ccccc1	4.7*	x	x	x
O=C(NCCN1CCOCC1)c1ccc2c(c1)N(Cc1ccccc1)C(=O)CS2	-1	21	7	-21
Cc1ccc(S(=O)(=O)N/N=C\c2cn(-c3ccccc3)nc2-c2ccccc2)cc1	6.2*	6	x	-6
COc1ccccc1NS(=O)(=O)c1cc(NC(=O)/C=C/c2cccs2)ccc1N1CCOCC1	6.0*	x	x	x
CCc1ccc(-c2csc(NC(=O)Oc3ccccc3)n2)cc1	13*	x	x	x
CCOC(=O)C(Oc1ccc2c(-c3ccc(OC)cc3)cc(=O)oc2c1C)c1ccccc1 (stereo unspecified)	0	-2	x	3
C=CCC1(C#N)C(SC)=NC2=C(C(=O)CC(C)(C)C2)C1c1ccc(Br)cc1 (stereo unspecified)	2	x	x	x
Cc1ccsc1CNn1cnnc1SCc1ccc(Cl)cc1	6.3*	-4	19	4
Cc1cc(C)c(N=Cc2c(O)n(-c3nccs3)c(=O)c3ccccc23)c(C)c1	7.5*	x	x	x
Cn1cc(Br)c(C(=O)NNC(=O)c2ccc(Cl)cc2)n1	6.4*	x	x	x
Cc1cccc(NC(=S)NCc2ccc3c(c2)OCO3)c1	-4	x	x	x
COc1ccccc1OCc1ccc(C(=O)N2N=C(C(F)F)CC2(O)C(F)F)o1 (stereo unspecified)	1	0	x	2
Cc1ccc(N=Nc2c(N)[nH]n3c(=O)cc(-c4ccccc4)nc23)cc1	6.0*	-3	x	3
O=C(CCN1C(=O)/C(=C/C=C/c2ccccc2)SC1=S)Nc1cccnc1	0	x	x	x
COc1cccc(C=Nc2cc(C)cc(C)c2)c1O	-2	x	x	x
CCN(CC)S(=O)(=O)c1cc(NC(=O)C(=O)c2c(-c3ccccc3)cc3ccccn23)ccc1C	6.9*	-8	5	11
O=C(NC(=S)NC(=O)c1ccccc1F)c1ccccc1F	7.1*	x	x	x
CCOC(=O)c1cc(-c2ccccc2)sc1NC(=O)C(C)Sc1nnc(N)s1 (stereo unspecified)	11*	x	x	x
CC(=O)NN1C(=O)/C(=C\c2ccccc2)SC1=S	4	6	x	-3
COc1ccc(N2CCN(c3oc(COc4ccc(Cl)cc4)nc3C#N)CC2)cc1	5.8*	x	x	x
CCOC(=O)C(Oc1ccc2c(-c3ccccc3)cc(=O)oc2c1C)c1ccccc1 (stereo unspecified)	4.7*	x	x	x
O=C(OCc1c(Cl)cccc1Cl)c1ccncc1	-1	x	x	x
Cc1cc(C)cc(NC(=O)N2CCC(c3nc4ccccc4o3)CC2)c1	0	18	10	-17
O=C(CSc1nc2ccccc2c(=O)n1-c1ccccc1Cl)Nc1cccc(S(=O)(=O)N2CCOCC2)c1	-2	x	x	x
SMILES	MRP-1 activ	sEH inhibitor	MRP reversal	sEH act
COc1ccccc1Cc1nc2ccccc2n1S(=O)(=O)c1ccc(Cl)cc1	-2	x	x	x
N#CC1=C(N)N(c2ccc(Br)cc2)C2=C(C(=O)CCC2)C1c1cccnc1 (stereo unspecified)	-5	x	59*	x
CC(C)CNC(=O)c1c(N)n(/N=C/c2ccccn2)c2nc3ccccc3nc12	5.1*	-5	35	8
CC(=O)NC(=S)Nc1ccc(NC(=O)COc2ccc(Cl)cc2Cl)cc1	0	82*	x	-82
Cc1ccc(S(=O)(=O)NNC(=O)c2snnc2C)cc1	-3	-4	24	4
CC(=O)/C(=N/Nc1ccccc1)Sc1nnc(C(O)c2ccccc2)n1-c1ccccc1 (stereo unspecified)	-2	x	x	x
O=C(Nc1ccc(N2CCOCC2)c(Cl)c1)c1ccccc1F	2	1	-16	-3
COC(=O)CC1SC(=O)NC1=O (stereo unspecified)	7.2*	9	14	-7
O=C(CSc1ncn[nH]1)N1N=C2/C(=C/c3ccco3)CCCC2C1c1ccco1 (stereo unspecified)	8.4*	0	-6	0
O=C(CCCN1C(=O)c2ccccc2C1=O)Nc1ccc(S(=O)(=O)N2CCCCC2)cc1	-2	89*	13	-89
COc1ccc(N2CCN(c3oc(COc4ccccc4)nc3C#N)CC2)cc1	2	x	19	x
CCOc1cc(/C=C2\SC(=Nc3ccccc3)N(c3ccccc3)C2=O)ccc1OCC(=O)O	5.9*	x	x	x
O=S(=O)(Nc1ccccn1)c1cnc(Cl)c(Br)c1	-2	x	x	x
CCOCCCNC(=S)Nc1cc(C)cc(C)c1	-2	x	x	x
COc1ccc(/C=C/C(=O)c2ccccc2)cc1Cn1nnc2ccccc21	-6	x	x	x
COC(=O)C1C(=O)c2c([nH]c(C(=O)OC3CCCCC3)c2C)CC1C (stereo unspecified)	5.2*	x	2	x
Cc1onc(-c2c(F)cccc2Cl)c1C(=O)Nc1sc2c(c1C#N)CCC(C(C)(C)C)C2 (stereo unspecified)	11*	6	0	-1
O=C(/C=C/c1ccccc1Cl)NCc1cccs1	-1	x	x	x
Cc1cc(/C=C2\NC(=O)N(Cc3ccc(Cl)cc3)C2=O)c(C)n1C	6.2*	x	x	x
Nc1c2c(nc3ccn(-c4ccccc4)c(=O)c13)CCCCC2	4.9*	-12	6	14
CCNC(=O)COC(=O)c1csc2c1CCCC2	-1	x	x	x
O=C(Nc1nc(-c2ccccc2)cs1)c1ccc(Br)o1	6.9*	x	x	x
NNC(=O)c1cccc(COc2ccc(Br)cc2)c1	1	x	x	x
CC(=O)Nc1ccccc1OC(C)C(=O)NC(C)c1ccc(F)cc1 (stereo unspecified)	0	x	x	x
Cc1cccc(NS(=O)(=O)c2cnc(Cl)c(Br)c2)n1	-1	x	x	x
SMILES	MRP-1 activ	sEH inhibitor	MRP reversal	sEH act
O=C1CCCC(O)=C1N=Nc1ccc2c(c1)OCO2	7.7*	x	x	x
O=C(c1ccccc1F)N(NC(=O)C(O)(c1ccccc1)c1ccccc1)c1ccccc1	0	x	x	x
Cc1ccc(/C(O)=C2/C(=O)C(=O)N(CCCn3ccnc3)C2c2ccccn2)cc1 (stereo unspecified)	-1	-6	-7	6
Fc1ccc(N2CCN(c3ncnc4c3nnn4Cc3ccccc3Cl)CC2)cc1	5.0*	11	-1	-7
COc1ccc(C(=O)N2N=C3CC(C)(C)OCC3C2c2ccccc2)cc1 (stereo unspecified)	-1	x	x	x
O=C(c1ccc(COc2ccc(Cl)cc2)o1)N1N=C(C(F)F)CC1(O)C(F)F (stereo unspecified)	5.6*	x	x	x
Cc1cccc(C)c1N=Cc1c(O)n(-c2nccs2)c(=O)c2ccccc12	6.2*	x	x	x
Cc1noc(/C=C/N(C)C)c1S(=O)(=O)N1CCCC(C(=O)NCc2ccc(F)cc2)C1 (stereo unspecified)	12*	10	8	-7
Cc1nc(Cl)sc1C(=O)Nc1cccc(Cl)c1C	-4	x	x	x
CC(NC(=O)NC12CC3CC(CC(C3)C1)C2)C1CCCO1 (stereo unspecified)	0	90*	7	-90
O=C(O)/C=C\C(=O)NC1CCCCC1	29*	x	x	x
CCOc1ccc(OCC)c(-c2c(=O)n(OCc3ccc(C(C)(C)C)cc3)c3ccccc3[n+]2[O-])c1	6.6*	-7	x	10
COc1ccc(CCN2C(=O)C3C4CC(C5C(C(=O)N/N=C\c6ccc(Cl)cc6)=NOC45)C3C2=O)cc1OC (stereo unspecified)	0	94*	-1	-94
O=C(Nc1nc(-c2cccc(Br)c2)cs1)Oc1ccccc1	0	3	x	-1
CCN(CC)S(=O)(=O)c1cccc(C(=O)N[C@H](C(=O)O)C(C)C)c1	0	5	3	-10
